# A selection: hits, their analogues and other compounds. The true share with any hit is near 11%.
# FBPA coupling cs = qHTS Assay for Inhibitors of Fructose-1,6-bisphosphate Aldolase from Giardia Lamblia: Coupling assay counterscreen. activity change, negative = inhibition, % at 58.2 µM, hits read low. coupling enzyme system counterscreen, AmpLite Red fluorescence. AID 2472, 2010. 290,000 tested, 0.67% active; in the data active means activity change below about -30%
#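 First, compound is pin-transferred into glyceraldehyde-3-phosphate coupling-enzyme reagent at 57.5 uM final and held 10 min at RT. Next, substrate, coupling system and AmpLite Red are added. After 20 min RT, fluorescence (525/598 nm) is read.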
# Tau fluor counter = Counterscreen qHTS for Inhibitors of Tau Fibril Formation, Fluorescence Polarization. tau K18 P301L Alexa594 fluorescence, heparin fibrillization. Potency, µM (top dose mostly 57.7 µM), for the others: at the highest dose activity change, negative = decrease. 280,000 tested, 0.93% active. AID 1463, 2008; further: potency means the concentration at half of the fitted maximal effect; nearly all actives have a fitted effect of over 55% in size
#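 Human K18 P301L tau (15 uM unlabeled plus 0.24 uM Alexa 594-labeled, final) in 100 mM sodium acetate pH 7 was mixed with compound and 20 uM heparin and incubated 6 hr at 37 C.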
# G9a block = qHTS Assay for Inhibitors of Histone Lysine Methyltransferase G9a | Histone-lysine N-methyltransferase EHMT2 (Homo sapiens), Q96KQ7 | G9a H3K9 monomethylation, AlphaScreen, 2 h | Potency, µM (top dose mostly 102 µM), without a hit: at the highest dose activity, negative = inhibition, actives largely listed as inhibitors | 350,000 tested, 8.8% active | AID 504332, 2011; further: potency means the concentration at half of the fitted maximal effect; nearly all actives have a fitted effect of over 75% in size
# Target sequence (Q96KQ7 913-1193 limits assumed): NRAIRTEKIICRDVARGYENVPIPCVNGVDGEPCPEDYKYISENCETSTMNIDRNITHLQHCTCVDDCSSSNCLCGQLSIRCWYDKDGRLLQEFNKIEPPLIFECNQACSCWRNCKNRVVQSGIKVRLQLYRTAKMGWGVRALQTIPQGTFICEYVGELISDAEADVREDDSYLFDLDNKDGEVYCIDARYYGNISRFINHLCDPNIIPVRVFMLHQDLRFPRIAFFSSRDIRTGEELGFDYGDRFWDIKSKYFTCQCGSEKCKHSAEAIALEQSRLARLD
#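 G9a (20 nM) was preincubated 15 min with compound, then reacted 2 h at room temperature with 500 nM biotin-H3K9 peptide and 20 µM SAM. Monomethyl-H3K9 detected by AlphaScreen using anti-H3K9me1 antibody.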
# Tau fibril ThT = qHTS for Inhibitors of Tau Fibril Formation, Thioflavin T Binding; AID 1460, 2008; 270,000 tested, 2.1% active; Potency, µM (titrated, usually from 57.4 µM), for the others: at the top dose activity, negative = inhibition, actives largely listed as inhibitors; recombinant tau K18 P301L, heparin-induced fibrillization, ThT fluorescence; Microtubule-associated protein tau (Homo sapiens), P10636; further: potency means the concentration at half of the fitted maximal effect; nearly all actives have a fitted effect of over 55% in size
# Target sequence (P10636 561-689 P618L limits assumed): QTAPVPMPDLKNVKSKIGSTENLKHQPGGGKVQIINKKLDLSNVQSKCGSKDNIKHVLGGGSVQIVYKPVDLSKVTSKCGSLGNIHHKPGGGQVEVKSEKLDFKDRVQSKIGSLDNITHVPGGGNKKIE
#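 ThT emission at 510 nm, taken 1 hr after adding 30 uM dye, quantifies aggregates formed when 20 uM heparin acts on human tau K18 P301L for 6 hr at 37 C.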
# Sfp inh = qHTS Assay for Inhibitors of Bacillus subtilis Sfp phosphopantetheinyl transferase (PPTase). 4'-phosphopantetheinyl transferase ffp (Bacillus subtilis), Q9F4F7. Biochemical Sfp PPTase activity, qHTS. Potency, µM, for the others: largest response in the series, negative = inhibition, most hits filed as inhibitors. 310,000 tested, 3.5% active. AID 1490, 2009;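 further: the enzyme is Sfp with the accession as filed and its product quenches rhodamine fluorescence; potency means the concentration at half of the fitted maximal effect; 0% = enzyme reaction without inhibitor and -100% = no enzyme wells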
#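 Buffer: 50 mM Hepes-Na pH 7.6, 10 mM MgCl2, 0.01% Nonidet P-40, 0.01% BSA. Enzyme 15 nM, pre-exposed to compound 15 min; substrates then added and fluorescence change tracked over 30 min.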
# Tau FP inhib = qHTS for Inhibitors of Tau Fibril Formation, Fluorescence Polarization | Microtubule-associated protein tau (Homo sapiens), P10636 | K18 P301L tau heparin fibrillization, Alexa594 FP, 6 h | 280,000 tested, 0.39% active | Potency, µM (highest dose often 57.7 µM), for inactives: top-dose activity, negative = inhibition, actives largely listed as inhibitors; further: potency means the concentration at half of the fitted maximal effect; nearly all actives have a fitted effect of over 55% in size
#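 Recombinant K18 P301L […], labeled with Alexa 594 at 0.24 uM over 15 uM unlabeled; heparin inducer 20 uM final; 37 C, 6 hr; FP endpoint.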
# Active calls of the source: *; ? = inconclusive; nt = not tested or not shown; [ ] = another dose, or the depositor's remark. Unless noted, the call rests on the fitted dose curve; in most records, active means well fitted curve in the direction sought with a large enough effect; inconclusive means small, poorly fitted or top-dose-only effect, or another doubt; inactive means no such curve, though single readings can be large; an effect the other way counts as inactive or inconclusive. Unless noted, on the % scale 0 is the no-effect control and ±100 the full control effect.
SMILES,FBPA coupling cs,Tau fluor counter,G9a block,Tau fibril ThT,Sfp inh,Tau FP inhib
Cn1c2cc([N+](=O)[O-])sc2c2cnn(Cc3ccccc3F)c(=O)c21,nt,nt,-29%[12.7 µM],nt,nt,nt
NS(=O)(=O)c1ccc(CCNC(=O)CNC(=O)c2ccc(Oc3ccccc3)cc2)cc1,1,nt,15%,nt,5%,nt
COc1ccccc1CCNC(=O)C(=O)NCC(c1ccco1)S(=O)(=O)c1ccc(C)cc1 (centres undefined),nt,-14%,2%[59 µM],-4%,nt,6%
COc1cc(/C=N/N2CCN(Cc3ccccc3)CC2)cc(OC)c1OC(C)=O,-7,nt,50µM*,nt,1%,nt
O=C(O)c1ccccc1/C=N/NC(=O)c1cc(-c2ccco2)nc2ccccc12,-1,-28%,14µM*,?,10µM*,-8%
CCSc1ccc2nnc(-c3cccc(F)c3)n2n1,4,-16%,4µM*,-9%,?,?
Cc1ccc(-n2c(C)cc(/C=N/Nc3ccc([N+](=O)[O-])cn3)c2C)cc1,0,?,?,2µM*,-12%,6%
CC(C)(C)S(=O)(=O)/C(C#N)=N/Nc1ccc(Cl)cc1,5,-6%,35µM*,-2%,23%,0%
COc1ccc(C2(Nc3cccc(C(=O)O)c3C)C(=O)c3ccccc3C2=O)cc1,nt,1%,4%[59 µM],2%,nt,-1%
CCOc1ccc(Cn2c(O)cc(=O)[nH]c2=O)cc1,7,-22%,?,16µM*,50µM*,?
NS(=O)(=O)c1ccc(-c2ccc(/C=N/NC(=O)c3ccc([N+](=O)[O-])cc3)o2)cc1,2,-22%,-5%,?,12%,3%
COc1ccc2c(c1)c(CC(=O)NCc1ccc3c(c1)OCO3)c(C)n2C(=O)c1ccc(Cl)cc1,6,0%,nt,0%,0%,0%
CCC(=O)OCc1cc(=O)n2nc(C3CC3)sc2n1,nt,-5%,0%[59 µM],-12%,nt,5%
O=C(NCc1ccc2[nH]c3c(c2c1)CCCC3)N1CCOCC1,-53*,-14%,?,?,-18%,-10%
CNC(=O)C12N=CNN=C1N(C)C(=O)N2C (centres undefined),2,-5%,-5%,-6%,8%,6%
Cc1cc(N(C)Cc2ccccc2)n2nc(-c3ccc(C(C)(C)C)cc3)nc2n1,nt,-10%,-28%[59 µM],-15%,nt,?
COc1cccc(/C(O)=C2/C(=O)C(=O)N(CCN3CCOCC3)C2c2cccs2)c1 (centres undefined),1,-6%,45µM*,-11%,3%,-3%
O=c1[nH]cnc(O)c1C(c1cccc([N+](=O)[O-])c1)c1c(O)nc[nH]c1=O,-2,-9%,-13%,-7%,0%,-7%
Cc1ccc(C(=O)/C=C/Nc2cccc(O)c2)cc1,-4,?,?,?,-1%,-2%
COc1cc([N+](=O)[O-])cc(CN2CCCCC2)c1O,4,-9%,-15%[59 µM],-11%,-3%,3%
CCN(CC)c1ccc(NC(=O)CCCN2C(=O)C(c3ccccc3)Oc3cccnc32)c(C)c1 (centres undefined),nt,-18%,2.8µM*,-8%,nt,0%
Cc1ccc(-c2csc3nc(C)n(-n4c(C)ccc4C)c(=O)c23)o1,-1,-8%,?,?,20µM*,-4%
COc1c(C=O)c(=O)[nH]c2c(OC)cccc12,1,-9%,nt,-13%,-26%,-4%
CCNc1nc(C(=O)O)nc(N2CCOCC2)n1,1,-4%,4µM*,-5%,79µM*,-1%
COc1cccc(C2C3=C(N=c4s/c(=C\c5ccc(OCC(=O)O)cc5)c(=O)n42)c2ccccc2CC3)c1 (centres undefined),-2,-13%,20µM*,22µM*,56µM*,-14%
SMILES,FBPA coupling cs,Tau fluor counter,G9a block,Tau fibril ThT,Sfp inh,Tau FP inhib
CC(C)(C)c1ccc(N=C2SCC(=O)N2Cc2cccs2)cc1,-9,-16%,115%,-13%,10%,-8%
O=C(NNc1nc(-c2ccccc2)cs1)c1ccc(F)cc1,3,-29%,20µM*,?,?,-13%
CCOc1ccc(N2C(=O)c3cccnc3C2Nc2ccc(C)cc2)cc1 (centres undefined),2,-16%,?,-19%,4%,5%
CCCCC(=O)NC(=S)Nc1cccc(NC(=O)c2ccccc2)c1,2,-26%,50µM*,-17%,7%,-9%
Cc1cccc(NC(=O)CCS(=O)(=O)c2ccc(Br)cc2)c1,-12,nt,-4%,nt,11%,nt
Fc1ccc(C2=NNC(=NCc3ccccc3)SC2)cc1F,-2,?,?,?,?,2%
O=C1CCCC/C1=C/Nc1cccc(C(F)(F)F)c1,-20,4%,?,6%,-29%,10%
CCn1c(SCC(=O)c2c(N)n(C3CC3)c(=O)[nH]c2=O)nnc1-c1ccoc1C,nt,nt,-12%[59 µM],nt,nt,nt
CCC(c1nnc(SC(C)C(=O)NC2CC2)n1-c1ccc(OC)cc1)N(C)C (centres undefined),nt,nt,5%[59 µM],nt,nt,nt
O=C(Nc1cccc(S(=O)(=O)Nc2ccccc2F)c1)c1ccc2ccccc2n1,-4,?,2.8µM*,?,8.9µM*,?
COc1ccc(S(=O)(=O)Nc2cccc(-c3ccc(N4CCCCCC4)nn3)c2)c(OC)c1,nt,-18%,45µM*,-12%,?,-12%
CCOc1cc(/C=C2\SC(=Nc3ccccc3)N(c3ccccc3)C2=O)ccc1OCC(=O)O,7,14%,?,?,-17%,6%
COc1cc(/C=N/Nc2nc(C)cc(=O)[nH]2)ccc1O,1,nt,29%[0.501 µM],nt,-19%,nt
CC(C)CN(C(=O)c1cccc([N+](=O)[O-])c1)c1c(N)n(CC(C)C)c(=O)[nH]c1=O,2,nt,50µM*,nt,21%,nt
Cc1ccc(CSc2nnc3[nH]c(=O)cc(C)n23)cc1,nt,0%,2%[59 µM],-9%,nt,0%
CC(=O)N1CCOc2cc(S(=O)(=O)NCc3ccccc3Cl)c(C)cc21,nt,-9%,-26%[59 µM],10%,nt,-3%
Cc1ccc(Cl)cc1NC(=O)c1cc2c(=O)n3cccc(C)c3nc2n1C,nt,9%,9%[59 µM],12%,nt,-4%
CC1(C)CC2(C)OC(=N)C1(C#N)C2(C#N)C#N (centres undefined),1,-24%,56µM*,?,-5%,?
